The list is not random: actives were taken first. Their share in the collection is about 10%.
CCT chaperon mod = cytosolic chaperonin activity modulation; purified chaperonin ATPase assay, HTRF ADP detection, 30 min; 0.3% of 360,000 active; activity change, % (concentration not given with the values), hits read low; AID 651819; in the data active = activity change below about -30%
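ATPase activity: ADP formed was measured by HTRF Transcreener (665/615 nm ratio) after 30 min at 37 deg C with 10 uM ATP. Compounds screened at one 76 uM concentration against 40 or 20 nM TRiC in Tris pH 7.4/KCl/MgCl2/DTT buffer.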
VDR inh = vitamin D3 receptor (human) inhibition | 0.93% of 400,000 active | Potency, µM, for the others: max response, negative = inhibition, hits mostly inhibitors | P11473 | VDR-SRC2-3 peptide fluorescence polarization, 2 h; also: potency is read from the fitted curve at half-maximal effect
Target sequence (P11473 whole entry, looked up): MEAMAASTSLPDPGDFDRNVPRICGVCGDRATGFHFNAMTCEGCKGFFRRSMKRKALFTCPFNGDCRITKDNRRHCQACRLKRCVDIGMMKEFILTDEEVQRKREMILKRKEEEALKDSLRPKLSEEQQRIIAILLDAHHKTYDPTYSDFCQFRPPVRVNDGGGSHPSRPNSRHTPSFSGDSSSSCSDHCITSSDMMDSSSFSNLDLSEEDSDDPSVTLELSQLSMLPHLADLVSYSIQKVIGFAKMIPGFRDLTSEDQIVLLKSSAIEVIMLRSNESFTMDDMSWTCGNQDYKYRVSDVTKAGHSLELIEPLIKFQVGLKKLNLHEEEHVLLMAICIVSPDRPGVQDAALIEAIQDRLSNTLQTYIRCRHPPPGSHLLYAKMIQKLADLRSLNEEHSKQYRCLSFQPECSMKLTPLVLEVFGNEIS
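Fluorescence polarization assay measuring small-molecule disruption of VDR binding to the coregulator peptide SRC2-3. Compounds were pin-transferred (23 nl) into the reagent mix and incubated 2 h at room temperature before reading.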
PLK1 PBD block = blocks phosphopeptide binding to human PLK1 polo-box domain; P53350; Potency, µM, inactives show max response, negative = inhibition, actives largely listed as inhibitors; AID 720504; 2.8% of 360,000 active; Plk1 PBD binding of FITC phosphopeptide, fluorescence polarization; also: potency is read from the fitted curve at half-maximal effect; series mostly up to about 57 µM; nearly all actives have a fitted effect of over 65% in size
G9a block = inhibitors of human histone lysine methyltransferase G9a | G9a H3K9 monomethylation, AlphaScreen, 2 h | Potency, µM (highest dose often 102 µM), for inactives: top-dose activity, negative = inhibition, hits mostly inhibitors | 8.8% of 350,000 active; also: potency is read from the fitted curve at half-maximal effect; nearly all actives have a fitted effect of over 75% in size
Target sequence (Q96KQ7 913-1193 limits assumed): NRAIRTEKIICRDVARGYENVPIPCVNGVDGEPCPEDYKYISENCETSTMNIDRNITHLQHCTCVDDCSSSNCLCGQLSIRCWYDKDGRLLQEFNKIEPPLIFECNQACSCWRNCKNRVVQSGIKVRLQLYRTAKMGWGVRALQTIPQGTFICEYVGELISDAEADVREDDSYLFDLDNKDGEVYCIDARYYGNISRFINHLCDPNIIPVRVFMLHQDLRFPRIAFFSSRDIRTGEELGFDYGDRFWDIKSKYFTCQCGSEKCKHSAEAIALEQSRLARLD
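Enzyme 20 nM + cpd, 15 min RT; add b-H3K9 pep 500 nM / SAM 20 uM; 2 h RT; anti-H3K9me1 Ab 0.5 ug/mL + SA donor / anti-rabbit acceptor beads 20 ug/mL each, 10 min; AlphaScreen read.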
MmCpn inh = inhibitors of Methanococcus maripaludis chaperonin TRiC (MmCpn) | purified Mm-Cpn ATPase, ADP Transcreener TR-FRET | Potency, µM (doses to about 76.9 µM), for inactives: at the top dose activity, negative = inhibition, actives largely listed as inhibitors | 0.031% of 330,000 active; also: potency is read from the fitted curve at half-maximal effect; nearly all actives have a fitted effect of over 80% in size
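Purified archaeal Mm-CPN (25nM final) preincubated 10 min at 37degC with compound, then 10uM ATP for 30 min at 37degC; ADP measured by HTRF Transcreener TR-FRET; buffer 30 mM TRIS pH 7.4, 100mM KCl, 5mM MgCl2, 1mM DTT.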
Sfp inh = inhibitors of Bacillus subtilis Sfp phosphopantetheinyl transferase; Q9F4F7; Biochemical Sfp PPTase activity, qHTS; Potency, µM, for the others: largest response in the series, negative = inhibition, hits mostly inhibitors; 3.5% of 310,000 active; AID 1490;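 also: the enzyme is Sfp with the accession as filed and its product quenches rhodamine fluorescence; potency is read from the fitted curve at half-maximal effect; 0% = enzyme reaction without inhibitor and -100% = no enzyme wells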
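Step 1, compound plus 15 nM Sfp-PPTase, 15 min, room temperature. Step 2, add rhodamine-CoA (5 uM) and BHQ-2-YbbR (12.5 uM). Step 3, read 525/598 nm fluorescence at 0 and 30 min.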
Numbers without * were called inactive; ? = inconclusive; nt = no result shown; [ ] = dose if it differs, or a comment. Unless noted, calls follow the shape of the dose curve; as a rule, active = well fitted curve in the direction sought with a large enough effect; inconclusive = small, poorly fitted or top-dose-only effect, or another doubt; inactive = no such curve, though single readings can be large; an effect the other way counts as inactive or inconclusive. Unless noted, % is scaled to controls: 0 for no effect and ±100 for the full control effect.

SMILES	CCT chaperon mod	VDR inh	PLK1 PBD block	G9a block	MmCpn inh	Sfp inh
CCCCNC(=O)N1CCc2ccccc2C1	-3	?	30µM*	-2%	0%	20%
O=C(Nc1ccc(Cl)c(C(F)(F)F)c1)C1CCCN(S(=O)(=O)c2cccc3cccnc23)C1 (stereo unspecified)	nt	10%	nt	-3%[59 µM]	nt	nt
CN(C)CC[C@@](O)(c1ccccc1)c1ccccc1Cl	nt	2%	nt	-1%[12.7 µM]	nt	4%
CC(C)N(C(=S)NCc1ccccc1)c1ccccc1	-1	-4%	-12%	44%	-2%	-27%
COc1ccc(C(=O)c2cn(Cc3cccc(C)c3)c3cc4c(cc3c2=O)OCO4)cc1	nt	-15%	nt	-26%[59 µM]	nt	nt
CN(C)c1ccc(N=Nc2ccc(S(=O)(=O)O)cc2)c2ccccc12	1	-7%	?	11µM*	-3%	7%
Cc1cccc(OCC(=O)N/N=C\c2cc3c(cc2[N+](=O)[O-])OCO3)c1C	0	-3%	-4%	-22%	1%	25µM*
Cc1ccc(NC(=O)Cn2c(=O)c(CNc3ccccc3)cc3cc4c(cc32)OCCO4)cc1	nt	2%	nt	-11%[59 µM]	nt	nt
COc1ccc(S(=O)(=O)N2CN(Cc3ccco3)c3nc4ccccc4nc32)cc1	0	-4%	-27%	?	-3%	56µM*
COc1ccc(C2NC(=O)N(C)C3=C2C(=O)N(c2ccc(C)cc2)C3)cc1 (stereo unspecified)	nt	4%	nt	2%[59 µM]	nt	nt
CCN(CC)c1ccc(C(=S)NCc2ccccc2)cc1	1	-6%	?	nt	-2%	10µM*
Cc1ccc2nc(CSc3nnc(NC(=O)c4ccc(C(C)(C)C)cc4)s3)cc(=O)n2c1	nt	-6%	nt	6%[59 µM]	nt	nt
CCCOc1ccc(CN(C(=O)c2nc(SC(C)C)ncc2Cl)C2CCS(=O)(=O)C2)cc1 (stereo unspecified)	nt	15%	nt	-6%[59 µM]	nt	nt
Cc1cc(C)c2c(=O)n(CC(=O)Nc3cccc(Cl)c3C)sc2n1	0	18µM*	2.7µM*	0.28µM*	2%	2.5µM*
CC1OC(OC2C(OC3C(O[C@H]4CC[C@]5(C)C6C=C[C@]78OC[C@@]9(CC[C@@H](C)[C@H](C)C97)[C@H](O)C[C@@]8(C)[C@]6(C)CC[C@H]5C4(C)C)OC(C)C(O)C3O)OC(CO)C(O)C2O)C(O)C(O)C1O (stereo partly specified)	nt	nt	nt	-15%[12.7 µM]	-1%	79µM*
Cc1cccc(-c2nc3scc(CCNC(=O)c4ccccc4Cl)n3n2)c1	nt	5%	nt	4%[59 µM]	nt	nt
CC(C)CC[n+]1ccccc1/C=C/c1ccc(N(C)C)cc1	3	-15%	30%	32µM*	-7%	9%
O=C(CSc1nnc(Cc2cccs2)n1-c1ccc(Cl)cc1)NCc1ccc2c(c1)OCO2	-2	5%	-2%	50µM*	0%	5%
CCOc1ccc(N(CC)C(=O)c2cc3c(s2)-c2ccccc2OC3)cc1	nt	-14%	nt	-14%[59 µM]	nt	nt
COc1ccc(/C=C\c2onc(C)c2S(=O)(=O)N2CCC(C(=O)Nc3ccc(Cl)cc3)CC2)cc1	nt	-4%	nt	-8%[59 µM]	nt	nt
CC(=O)C1=C(O)C(=O)N(c2ccc(O)cc2)C1c1ccccc1 (stereo unspecified)	1	-11%	-4%	?	-1%	-3%
COc1ccc(-c2ccc(C(C)=O)cc2)cc1C1C2C=CCC(C)C2C(=O)N1Cc1ccccc1 (stereo unspecified)	nt	5%	nt	nt	nt	-6%
Cc1ccc(CCNC(=O)c2cc3cc(S(=O)(=O)N4CCCCC4)ccc3n2C)cc1	nt	5%	nt	7%[59 µM]	nt	nt
COc1ccc(C2Nc3ccc(NC(C)=O)cc3C(=O)N2Cc2cccc(Cl)c2)cc1COc1ccc(NC(C)=O)cc1 (stereo unspecified)	nt	-15%	nt	nt	nt	nt
Cc1cccc(C)c1NC(=O)CSc1nc(-c2cccs2)cc(C(F)(F)F)n1	nt	5%	nt	10%[59 µM]	nt	nt
SMILES	CCT chaperon mod	VDR inh	PLK1 PBD block	G9a block	MmCpn inh	Sfp inh
O=C1C(=O)N(CCCN2CCOCC2)C(c2ccc([N+](=O)[O-])cc2)/C1=C(/O)c1ccc2c(c1)OCO2 (stereo unspecified)	-2	2%	-15%	50µM*	1%	-20%
Cc1ccc(S(=O)(=O)c2nnn3c2nc(NCc2ccc(F)cc2)c2sccc23)cc1C	nt	-4%	nt	-3%[59 µM]	nt	nt
COc1cc2c(cc1OC)/C(=C/C(=O)c1ccccc1F)NCC2	-1	-3%	-4%	56µM*	-1%	-6%
CC(=O)c1cccc(-n2c(CCC(=O)O)ccc2-c2ccccc2)c1	-2	-9%	-2%	40µM*	0%	71µM*
Cc1ccn2c(NC3CCCC3)c(-c3cccs3)nc2c1	-1	40µM*	4.2µM*	45µM*	-1%	-19%
Cc1ccc(-c2ccc(/C=N/NC(=O)CN3CCCC3)o2)cc1Cl	0	13%	-1%	-40%[59 µM]	0%	-6%
CC(C)C(O)(C#CCN1CCCCCC1)c1ccccc1 (stereo unspecified)	-38*	1%	-7%	nt	-3%	14%
CC(=O)Nc1ccc(S(=O)(=O)Nc2ccc(C(=O)NCC(=O)O)cc2)cc1	-1	-17%	1%	20µM*	0%	-12%
O=c1cc(O)c2sc(Nc3ccc(Cl)c(F)c3)nc2[nH]1	-8	?	-3%	?	-1%	?
CCCCN(C(=O)CSc1nnc(-c2ccccc2)n1C)c1c(N)n(Cc2ccccc2)c(=O)[nH]c1=O	-3	-9%	10%	10µM*	1%	15%
CC(C)=C1C(=O)NN(c2ccc(C)c(Cl)c2)C1=O	-2	10%	-13%	8.9µM*	1%	14%
COc1ccc(N=Nc2ccc3ccccc3c2)c(O)c1	-4	-9%	-12%	10µM*	1%	?
COc1ccc(NC(=O)C(C)Sc2ccccc2)cc1 (stereo unspecified)	0	0%	0%	45µM*	3%	6%
O=C(CSc1nnc(-c2ccco2)o1)c1ccc[nH]1	-1	33%	-26%	40µM*	-2%	?
COc1ccc(C(=O)N2CCN(c3ncccn3)CC2)cc1	-1	9%	-2%	12%	2%	8%
N#CCCn1cc(C(N)=O)c(-c2ccc3ccccc3c2)n1	-2	-23%	27µM*	6%	-5%	15%
Cc1ccc(-n2ncc(C(=O)Nc3cc(Cl)ccc3Cl)c2C2CCNCC2)cc1	0	-4%	-6%	45µM*	-1%	5%
O=C(c1ccccc1)N1CCN(C2CC3CCC2C3)CC1 (stereo unspecified)	0	13%	-6%	16µM*	-1%	-21%
COC(=O)c1cc(NC(=O)c2ccccc2)c(=O)oc1C	-1	1%	?	45µM*	-6%	-11%
